Laboratory results as given in PubChem BioAssay (NCI).
Where “and” joins values, the source holds several entries; their conditions need not be identical. Identical values can stand only once. The panel holds about 83,000 compounds, 20% with a hit somewhere; the sample as a whole holds those more often.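 For each line, cells grew in 96-well plates with the test compound present at a single concentration for 48 hours.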 Calls of active or inactive are those of the source. How the source made its calls: active means growth percent below 10; inactive means the rest.

What was measured:
Experiment in all cases: NCI-60 one-dose screen, 48 h (100 = growth as untreated, 0 = no growth, -100 = all killed)
Settings in all cases: 10 µM unless noted
[1] = test system: DU-145 prostate
[2] = test system: K-562 leukemia
[3] = test system: MALME-3M melanoma
[4] = test system: MDA-MB-231 breast
[5] = test system: RXF 393 renal
[6] = test system: SF-268 CNS
[7] = test system: SF-295 CNS
[8] = test system: SF-539 CNS
[9] = test system: UACC-257 melanoma
[10] = test system: M14 melanoma
[11] = test system: HCT-15 colon
[12] = test system: HT29 colon
[13] = test system: SNB-75 CNS
[14] = test system: SNB-19 CNS
[15] = test system: U251 CNS
[16] = test system: PC-3 prostate
[17] = test system: SK-MEL-5 melanoma
[18] = test system: UACC-62 melanoma
[19] = test system: LOX IMVI melanoma
[20] = test system: SK-MEL-28 melanoma

Measured: growth

Clc1ccc2c(N/N=C/c3c[nH]c4ccccc34)ccnc2c1
active: [1] -90.2% | [2] -22.1% | [3] -95.8% | [4] -83.5% | [5] -87.2% | [6] -58.4% | [7] -85.3% | [8] -86.7% | [9] -91.8% | [10] -89.3% | [11] -82.7% | [12] -72.3% | [13] -96.2% | [14] -92.4% | [15] -84.1% | [16] -81% | [17] -98.4% | [18] -61.7% | [19] -92.9% | [20] -92.7%

CCOC(=O)C1=C(C)NC(C)=C(C(=O)OCc2ccccc2)C1c1cccc(C#N)c1 (stereo not given)
inactive: [1] 57.2% | [2] 16.9% | [3] 38% | [4] 52.3% | [5] 44.5% | [6] 57.1% | [7] 15.5% | [8] 23.1% | [9] 55.9% | [10] 14.6% | [11] 23% | [12] 11.5% | [14] 41.5% | [15] 41.4% | [16] 33.1% | [17] 54.3% | [18] 33.4% | [19] 35.8% | [20] 51.2%
active: [13] -4.08%

NC(=O)n1c(=O)n(-c2cccc(C(F)(F)F)c2)c(=O)c2cc(-c3ccc(F)cc3F)ccc21
active: [2] 5.61% | [3] -18.8% | [4] -24% | [5] -2.52% | [7] -10.1% | [9] -13.5% | [13] -18.3% | [15] 6.64% | [16] -11.8% | [17] -59.7% | [18] -6.78% | [19] -28.3%
inactive: [1] 23.3% | [6] 16.6% | [8] 15.5% | [10] 11.1% | [11] 10.1% | [12] 74.8% | [14] 11% | [20] 26.1%

CCCCCCCCCC(=O)NC(C)(C)C(=O)N1CCC[C@H]1C(=O)N[C@@H](CC(C)C)C(=O)N[C@@](C)(CC)C(=O)N[C@@H](CCC(N)=O)C(=O)N[C@H](CCC(N)=O)C(=O)NC(C)(C)C(=O)NC(C)(C)C(=O)N[C@@H](CCC(N)=O)C(=O)N[C@H](CC(C)C)C(=O)N[C@H](CO)CC(C)C
active: [1] -97.6% and -52.1% | [3] -91.4% and -84.4% | [4] -92.8% and -95.8% | [5] -92.3% and -46.4% | [6] -68.6% and -46.2% | [7] -92.1% and -84.6% | [8] -97.7% and -99% | [9] -95% and -74% | [10] -77.5% and -65.7% | [12] -51.5% and -46.3% | [13] -66.3% and -94% | [14] -96.3% and -99% | [15] -92% and -81.5% | [16] -94.1% and -55.4% | [17] -96.7% and -93.7% | [18] -96.7% and -91.7% | [19] -91.5% and -88.4% | [20] -97.9% and -99.9%
-79.6% (active) and 23.1% (inactive): [11]
-81.3% (active) and 23% (inactive): [2]

Cc1ccc(NC(=O)Nc2nc3ccc([N+](=O)[O-])cc3s2)cc1
active: [3] -19.2% | [4] 2.83% | [5] -12.1% | [7] 0.916% | [9] -12.5% | [10] 7.25% | [11] 7.79% | [13] 1.44% | [15] 4.96% | [16] -1.61% | [17] -55% | [18] 9.49%
inactive: [1] 17.9% | [2] 10.7% | [6] 10.8% | [8] 14% | [12] 11.7% | [14] 11.3% | [19] 11.6% | [20] 14.8%

Cc1[nH]c(C(=O)Nc2ccc(C(N)=O)cc2N2CCOC(C)C2)c(Cl)c1Cl (stereo not given)
inactive: [1] 104% | [2] 92.2% | [3] 99.1% | [4] 95.7% | [5] 102% | [6] 98.8% | [7] 103% | [8] 95.7% | [9] 108% | [10] 101% | [11] 93.7% | [12] 118% | [13] 62.3% | [14] 92.7% | [15] 98.6% | [16] 96.7% | [17] 97.2% | [18] 91.1% | [19] 94% | [20] 108%

COc1ccc([C@H]2C(=O)N(c3cc(OC)c(OC)c(OC)c3)[C@@H]2c2ccc(OC)c(O)c2)cc1
inactive: [1] 16.7% | [3] 67.8% | [4] 17.5% | [6] 29.1% | [7] 18.5% | [9] 58.1% | [13] 40.2% | [14] 28.3% | [15] 15.7% | [16] 20.9% | [18] 33.1% | [19] 13.1% | [20] 63.7%
active: [2] 9.93% | [5] 6.67% | [8] -1.89% | [10] 4.54% | [11] 9.51% | [12] -3.08% | [17] -23%
